This is part of a sample that, as a whole, favours compounds with a hit. Of some 83,000 tested, about 20% had one in any assay.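 Method: cells in 96-well plates; compound added at one concentration; 48 h incubation; percent growth measured; values under 10 scored active.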 Unmarked numbers belong to inactive results. Active and inactive are the calls of the source.

For the first test, the system named is SW-620 colon. In words: NCI-60 one-dose screen, 48 h (100 = growth as untreated, 0 = no growth, -100 = all killed). To be noted: 10 µM.
In the case of `COc1ccc(-c2cc(-c3ccccc3)nc(SCCCC(=O)NO)n2)cc1`, the growth is 2.34% (active). Still for that read-out and setting: as for `COc1ccc(C(=O)N2C=Cc3ccccc3C2C#N)cc1` (stereo not given), the figure is 99%. In the case of `COc1ccc(-c2cc(-c3ccc(Cl)cc3)nc(SCCCC(=O)NO)n2)cc1OC`, the growth was 9.88% (active).

For another test, the system named is MCF7 breast. Described as above. To be noted: 10 µM.
As for `O=[N+]([O-])c1ccc(NCSc2ccc(Cl)cc2)cc1`, the growth is 95%. Regarding `CCOc1ccccc1/C=N\N=C(\N)N/N=C/c1ccccc1OCC`, the growth was 8.26% (active).

In the case of `Fc1ccc(C(c2ccc(F)cc2)C(Cl)Cl)cc1`, the growth was 98%.

The next test has as its system HCT-116 colon. The description is as above. To be noted: 10 µM.
`Cc1n[nH]c(C)c1N=Nc1cccc2c1C(=O)c1ccccc1C2=O`: the growth is 77.8%. The same measure, in the same setting: as for `O=C(CCCCNC(=O)c1nc(-c2ccccc2)n(-c2ccccc2)n1)NO`, the figure is 54.6%. For the compound `Cc1c(Cl)cccc1NC(=O)CN1CCOCC1`, the growth was 97%. On the same count and under the same terms, then `COc1ccc2nc3cc(Cl)ccc3c(N)c2c1`, with -99.2% (active); and `Cc1ccc(C(=O)/C=C/c2ccccc2)s1`, with 60.4%. Regarding `CC(=O)/C(=C/c1ccc(Br)cc1)C(=O)c1ccccc1`, the growth is 12.2%.

For `CN1C(=O)C2(Nc3cc(Cl)ccc3S2)c2cc(Cl)ccc21` (stereo not given), the growth is 82.9%. For the compound `COc1cc(CNC(=O)C2CSC3(C)c4ccccc4C(=O)N23)cc(OC)c1OC` (stereo not given), the growth was 98.1%. For `Brc1ccc2c(c1)-c1ccccc1C1=NCCN12`, the growth was -12.6% (active). `COc1cc(-c2nn(-c3ccc(NC(=O)NCCNS(=O)(=O)c4ccc(F)cc4)cc3)cc2-c2ccncc2)ccc1Cl`: the growth was -3.49% (active). Same read-out and setting: then `Cc1cc(Cl)ccc1Nc1nc(C(F)(F)F)ccc1C(=O)N/N=C/c1cccc(O)c1`, with 17.6%. Still for that read-out and setting: as for `CS(=O)(=O)c1nccc(-c2c(-c3cccc(OCc4ccc(F)cc4)c3)nc3sccn23)n1`, the figure is 46.4%; as for `COc1cc(/C=C/c2cc(/C=C/c3ccc(O)c(OC)c3)n(C(=O)Nc3ccc(C)cc3)n2)ccc1O`, 1.6% (active). Turning to `CCCN(CCC)C(=O)[C@H](CC)[C@@H]1CC[C@@H](C)[C@@H]([C@H](C)[C@@H](O)[C@@H](C)C(=O)[C@H](CC)C2O[C@]3(C=C[C@@H](O)[C@]4(CC[C@@](C)([C@H]5CC[C@](O)(CC)[C@H](C)O5)O4)O3)[C@H](C)C[C@@H]2C)O1` (stereo not given in full), the growth is 6.43% (active). With `COc1cc2cc(Oc3ccc(NC(=O)c4cccc(C(F)(F)F)c4)cc3)c(C)nc2cc1OC`, the growth was 18.1%.

For the compound `CCc1cc(Cl)c(OC)c(C(=O)NCC2CCCN2CC)c1O` (stereo not given), the growth was 88.5%.

In the case of `CN1CCc2c(sc3nc4n(-c5ccc(Cl)cc5)cnn4c(=O)c23)C1`, the growth was 98%. Still for that read-out and setting: as for `O=C(N/N=C/c1ccc([N+](=O)[O-])cc1)c1ccccc1Nc1cccc(C(F)(F)F)c1`, the figure is 53.9%.

On to `COc1ccc(/C=C2\CCCC3=C2NC(N)=NC3c2ccc(OC)c(OC)c2)cc1OC` (stereo not given), for which the growth was 7.91% (active). Regarding `CCOC(=O)CN(c1sc(C)c(C)c1C(=O)OCC)S(=O)(=O)c1ccc(C)cc1`, the growth is 95.5%. As to `CC(=O)OC1CC2C(C)(C)CCC[C@]2(C)C2=C1C(O)=C(C(C)C)C(=O)C2=O` (stereo not given in full), the growth was -8.31% (active). On to `CCC(=O)OC1CCC2C3CCC(=O)OC3C(C)(CCC(=O)O)CC12C` (stereo not given), for which the growth is 5.1% (active).

As to `O=[N+]([O-])c1ccc(NCSc2ccc(Cl)cc2)cc1`, the growth was 86.3%. On the same count and under the same terms, as for `CNC(=O)c1cn(C2CC2)c2cc(N3CCN(C(=O)c4cc(OC)c(OC)c(OC)c4)CC3)c(F)cc2c1=O`, the figure is 103%; as for `CCCCN(CCCC)C(=O)[C@H](CC)[C@@H]1CC[C@@H](C)[C@@H]([C@H](C)[C@@H](O)[C@@H](C)C(=O)[C@H](CC)C2O[C@]3(C=CC(=O)[C@]4(CC[C@@](C)([C@H]5CC[C@](O)(CC)[C@H](C)O5)O4)O3)[C@H](C)C[C@@H]2C)O1` (stereo not given in full), 19%. Take `CCn1c2ccc(O)cc2c2c(C)c3c[n+](C)ccc3c(C)c21`: the growth was 33.9%. With `O=C(CI)OCC(COC(=O)CI)OC(=O)CI`, the growth is 56.3%.

For `COc1ccc(-c2cc(-c3ccc(OC)c(OC)c3)nc(SCCCC(=O)NO)n2)cc1`, the growth was 0.272% (active). `O=C(CSc1nnc(-c2ccc(Cl)cc2)o1)Nc1ccc(C(=O)/C=C/c2ccc(Cl)cc2)cc1`: the growth is 103%. For `CCOc1ccccc1/C=N\N=C(\N)N/N=C/c1ccccc1OCC`, the growth was 24.9%.

Turning to `CCCc1cn(CC(=O)Nc2nc3ccccc3s2)nn1`, the growth is 101%. On the same count and under the same terms, then `Fc1ccc(C(c2ccc(F)cc2)C(Cl)Cl)cc1`, with 96.8%. Regarding `COc1ccc2c(c1)CC=C1[C@@H]2CC[C@]2(C)C(=O)/C(=N/O)C[C@@H]12`, the growth is 61.9%. Turning to `Cc1ccc(Cl)cc1NC(=O)CCl`, the growth was 62.9%. Turning to `O=C(CCCSc1nc(-c2ccccc2)cc(-c2ccc(Cl)cc2)n1)NO`, the growth was 11.9%. In the case of `CC(=O)N[C@H](C(=O)N[C@@H](CCCNC(=N)N)C(=O)N[C@@H](CCCCN)C(=O)N[C@@H](CCCNC(=N)N)C(=O)N[C@]1(C)CCCCCC/C=C\CCC[C@@](C)(C(=O)N[C@@H](CCCNC(=N)N)C(=O)N[C@@H](CCC(=O)O)C(=O)N[C@@H](CC(C)C)C(=O)N[C@H](C(=O)N[C@@H](CCC(=O)O)C(N)=O)C(C)C)NC(=O)[C@H](CCC(N)=O)NC(=O)[C@H](CC(C)C)NC(=O)[C@H](CC(C)C)NC(=O)[C@H](CCCNC(=N)N)NC(=O)[C@H](CCCNC(=N)N)NC(=O)[C@H](CC(C)C)NC1=O)C(C)C`, the growth is 11.6%. For `COc1ccc(-c2cc(-c3ccccc3)nc(SCCCC(=O)NO)n2)cc1`, the growth was 3.36% (active). For `COc1ccc(C(=O)N2C=Cc3ccccc3C2C#N)cc1` (stereo not given), the growth is 115%. With `COc1ccc(-c2cc(-c3ccc(Cl)cc3)nc(SCCCC(=O)NO)n2)cc1OC`, the growth was 5.45% (active).
